D1 allo mod: allosterically modulates the human D1 dopamine receptor. B-score at 10 µM. actives 5.9% (n = 58,000). P21728. HEK293 D1, CRE-luciferase, dopamine EC30 potentiation; actives deviate in either direction;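 active = luminescence count or its row- and column-corrected plate score outside the 99.7% band of the plate's sample wells, on either side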
JNK3 inh: blocks human JNK3 kinase activity | inhibition, % at 8 µM | P53779 | actives 0.61% (n = 60,000) | AID 746 | purified JNK3 kinase activity, HTS; in the data active = inhibition above about 17%;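 note: 0% = DMSO and 100% = reference inhibitor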
Target sequence (P53779 whole entry, looked up): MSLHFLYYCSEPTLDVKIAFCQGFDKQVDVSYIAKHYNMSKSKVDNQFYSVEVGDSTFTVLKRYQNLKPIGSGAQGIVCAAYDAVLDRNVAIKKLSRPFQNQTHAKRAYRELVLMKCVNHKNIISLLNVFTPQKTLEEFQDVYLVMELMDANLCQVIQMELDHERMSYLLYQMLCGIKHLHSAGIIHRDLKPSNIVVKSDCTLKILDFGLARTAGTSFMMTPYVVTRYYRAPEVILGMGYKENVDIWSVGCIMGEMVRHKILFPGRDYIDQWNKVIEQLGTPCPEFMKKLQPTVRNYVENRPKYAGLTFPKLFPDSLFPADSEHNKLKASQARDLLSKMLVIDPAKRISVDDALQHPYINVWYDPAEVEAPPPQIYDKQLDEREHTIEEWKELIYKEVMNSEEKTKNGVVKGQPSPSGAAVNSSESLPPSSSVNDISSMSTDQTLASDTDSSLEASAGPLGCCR
PKA inh: blocks human protein kinase A activity; inhibition, % at 6 µM; PKA Kemptide phosphorylation, Kinase-Glo ATP luminescence; actives 0.1% (n = 65,000); P17612; AID 524;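 active = inhibition above the screen-wide mean inhibition plus 3 SD, cut at about 21% in these data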
ROCK2 blocker: ROCK2 (human) kinase inhibition. O75116. purified ROCK2, Kinase-Glo ATP depletion luminescence. inhibition, % at 6 µM. actives 0.35% (n = 60,000);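 active = inhibition above the screen-wide mean inhibition plus 3 SD, cut at about 18% in these data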;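 note: plate controls were DMSO wells for no effect and Y-27632 control wells after no-enzyme background subtraction for full effect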
hDAT+cocaine: human DAT dopamine uptake with cocaine, either direction; B-score at 10 µM; actives 1.3% (n = 110,000); LLC-PK1 hDAT cells, [14C]-dopamine uptake with cocaine IC80; actives deviate in either direction;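 active = Z score or B-score, a plate-position-corrected score, falls beyond the plate's 99.7% confidence bounds, in either direction; inactive = both scores lie inside the 99.7% bounds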;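 note: scored against the spread of the other compound wells on the same plate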
* = called active by the depositor. The entries come from a sample that favours hits as a whole.

For CCCC(=O)N1CCN(c2nc(CC(C)C)c3c(c2C#N)CCC3)CC1 the results were D1 allo mod 4.1, JNK3 inh -4, PKA inh 8, ROCK2 blocker 6 and hDAT+cocaine 2.6*.
For CC(C)(C)OC(=O)NCCCC[C@H](NC(=O)c1nc[nH]c1C(=O)NC(c1ccccc1)c1ccccc1)C(=O)OC(C)(C)C the results were hDAT+cocaine -0.21.
`OC(CN1CCN(c2ccccc2)CC1)c1ccc2c(c1)CCN2` (configuration not stated) gave D1 allo mod -3*, JNK3 inh 5, PKA inh 8, ROCK2 blocker 1 and hDAT+cocaine 0.026.
Screening C=CCn1c(SCCCc2ccccc2)nc2c1c(=O)[nH]c(=O)n2C returned JNK3 inh -3, PKA inh 2 and ROCK2 blocker -2.
Screening CN(c1ccc(C(=O)N2CCN(Cc3ccc4c(c3)OCO4)CC2)cc1)S(=O)(=O)c1ccccc1 returned hDAT+cocaine 3.5*.
Screening CCCn1nc2cc(C(=O)NCCc3cccs3)ccc2c1OCC returned hDAT+cocaine 0.063.
`CSc1nc2ccccc2cc1/C=C(\C#N)c1cccc(Cl)c1` gave hDAT+cocaine -0.51.
Cc1ccccc1NC(=O)Cn1c(C)nc2ccc(NC(=O)C3CC3)cc2c1=O was read as D1 allo mod -0.36, JNK3 inh -3, PKA inh 10, ROCK2 blocker 19* and hDAT+cocaine 0.38.
Cn1c(C(=O)N2CCN(C(=O)c3ccco3)CC2)cc2c(=O)n(C)c3ccccc3c21 was read as D1 allo mod 0.39, JNK3 inh 7, PKA inh 9, ROCK2 blocker 4 and hDAT+cocaine 2.2*.
For CCCn1c(NC(=O)c2ccccc2)nc2ccccc21 the results were D1 allo mod 0.011, JNK3 inh 0, PKA inh 3, ROCK2 blocker 2 and hDAT+cocaine 2.1.
CCN(CC(=O)NC1CCCC1)S(=O)(=O)c1ccc(C)cc1 was read as D1 allo mod -0.13, JNK3 inh -8, PKA inh -5, ROCK2 blocker -2 and hDAT+cocaine -0.57.
For COC(=O)CC(NC(=O)c1ccco1)c1ccc(C(C)C)cc1 (configuration not stated) the results were hDAT+cocaine 0.79.
For CC(Sc1nnc2c(n1)C1(C)CCC2C1(C)C)C(=O)Nc1ccccc1 (configuration not stated) the results were hDAT+cocaine -0.062.
For CC(Sc1nnc(-c2ccc(Cl)cc2)n1C)C(N)=O (configuration not stated) the results were D1 allo mod 0.084, JNK3 inh -7, PKA inh 6, ROCK2 blocker 6 and hDAT+cocaine -0.038.
Screening Cc1cc(C)nc(-n2nc(C)c(C3(O)C(=O)Nc4ccccc43)c2N)n1 (configuration not stated) returned D1 allo mod -0.041, PKA inh 8 and hDAT+cocaine -0.18.
Screening CCCCCCC(=O)Nc1c(O)c2ccccc2[nH]c1=O returned D1 allo mod -3.1*, JNK3 inh -7, PKA inh -1, ROCK2 blocker -6 and hDAT+cocaine -0.86.
O=C(Cn1nnc2ccccc21)NCc1ccccc1 was read as D1 allo mod -2.1, JNK3 inh 3, PKA inh -4, ROCK2 blocker -3 and hDAT+cocaine -8.5*.
`O=C(CSc1nc2ccccc2o1)Nc1ccccc1` gave D1 allo mod 0.77, JNK3 inh -5, PKA inh 2, ROCK2 blocker 3 and hDAT+cocaine -0.87.
For Cc1ccc(S(=O)(=O)N2C(=S)SCC2(C)C)cc1 the results were D1 allo mod 1.3, JNK3 inh 8, PKA inh 3, ROCK2 blocker -1 and hDAT+cocaine -0.43.
CCOc1cc(N2CCOCC2)c(OCC)cc1NC(=O)CC12CC3CC(CC(C3)C1)C2 was read as hDAT+cocaine 2.7*.
Screening O=C(c1cn(-c2ccccc2)nc1-c1ccncc1)n1nnc2ccccc21 returned D1 allo mod 12*, JNK3 inh -3, PKA inh 7, ROCK2 blocker 6 and hDAT+cocaine -0.43.
For CC(C)c1nc2oc3c(NCc4ccccn4)ncnc3c2c2c1COC(C)(C)C2 the results were D1 allo mod 8.7*, JNK3 inh -6, PKA inh 7 and ROCK2 blocker 12.
`CSc1nnc(-c2cccc(C)c2)n1N` gave hDAT+cocaine 0.65.
`COc1ccc2c(c1)sc1nc(-c3ccccc3)cn12` gave D1 allo mod -7.3*, JNK3 inh 0, PKA inh -6, ROCK2 blocker -14 and hDAT+cocaine 0.021.
Screening Cc1sc(NC(=O)COc2cccc(-n3cnnn3)c2)c(C#N)c1C returned D1 allo mod -0.11, JNK3 inh 3, PKA inh 8, ROCK2 blocker -1 and hDAT+cocaine 0.05.
For COCCn1c(=O)[nH]c2cc(C(=O)NCCN3CCN(c4cccc(Cl)c4)CC3)ccc2c1=O the results were D1 allo mod -3.5*, PKA inh 4 and hDAT+cocaine 0.54.
For CC(NC(=O)Cn1cnnn1)C12CC3CC(CC(C3)C1)C2 (configuration not stated) the results were D1 allo mod -0.88, JNK3 inh -3, PKA inh -2, ROCK2 blocker -10 and hDAT+cocaine -3.3*.
For COc1ccc(-c2ncccc2O)cc1 the results were hDAT+cocaine -0.22.
C=CCn1c(N(C)C)nc2c1c(=O)[nH]c(=O)n2C was read as D1 allo mod 0.17, JNK3 inh -5, PKA inh 5, ROCK2 blocker 1 and hDAT+cocaine -0.59.
Screening CC(=Nc1cccc(O)c1)c1sc2ccccc2c1O returned D1 allo mod -4.3*, JNK3 inh -1, PKA inh -1, ROCK2 blocker 4 and hDAT+cocaine -0.29.
Screening O=C(CSc1nnc2c(n1)[nH]c1ccc(F)cc12)OCc1ccccc1 returned D1 allo mod -0.63, JNK3 inh 1, PKA inh 9, ROCK2 blocker 1 and hDAT+cocaine -8.6*.
CCn1c(SCC(=O)c2ccc(OC)cc2)nnc1C(C)NC(=O)c1ccc(OC)cc1 (configuration not stated) was read as D1 allo mod -0.35, JNK3 inh -5, PKA inh 1, ROCK2 blocker -6 and hDAT+cocaine -0.063.
Screening O=C(NCc1nc2ncc(Br)cc2[nH]1)c1ccccc1 returned D1 allo mod -0.96, JNK3 inh 40*, PKA inh 0, ROCK2 blocker -4 and hDAT+cocaine -7.3*.
CCOC(=O)C1CCCN(C(=O)C2CCCN(S(C)(=O)=O)C2)C1 (configuration not stated) was read as D1 allo mod -0.53, JNK3 inh 4, PKA inh 14, ROCK2 blocker 5 and hDAT+cocaine -0.98.
`CCCCCCC(=O)Nc1nc(C)c(-c2csc(Nc3cc(OC)ccc3OC)n2)s1` gave hDAT+cocaine 2.4*.
Cc1cc(NC(=O)CCC(=O)N(c2ccccc2)C2(C(=O)NC3CCCCC3)CCCC2)no1 was read as D1 allo mod 0.73, JNK3 inh -9, PKA inh 1, ROCK2 blocker 4 and hDAT+cocaine -0.2.
For CCOCCN1CCN(c2c(CC)c(C)nc3cc(-c4cc(OC)cc(OC)c4)nn23)CC1 the results were hDAT+cocaine 2*.
Screening CCCCCCCCC(=O)Nc1cc(C)ccc1OC returned hDAT+cocaine -7.9*.
Screening CCOc1ccc(C(=O)Nc2cccc(C)n2)cc1 returned D1 allo mod -6.5*, JNK3 inh 7, PKA inh 0, ROCK2 blocker -7 and hDAT+cocaine 1.8.

Bioassay records from PubChem BioAssay.
